Experimental data as given in PubChem BioAssay (NCATS).
“And” between values parts separate entries of the source, which are not always exact repeats. Equal entries are not always repeated. Results filed as inconclusive are left out. A call without a number means that no potency is given here. A number with no mark means an inactive call. The source made the active and inactive calls. Calls follow the shape of the dose curve; as a rule, active = well fitted curve in the direction sought with a large enough effect; inconclusive = small, poorly fitted or top-dose-only effect, or another doubt; inactive = no such curve, though single readings can be large; an effect the other way counts as inactive or inconclusive.

Assays:
[1] = Viability qHTS for spleen associated tyrosine kinase inhibitor (SYKi) naive MV4-11 cells (AID 1963823); also: nearly all actives have a fitted effect of over 40% in size
Summary of the method: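 Compounds were dispensed acoustically onto plates, MV4-11 cells (SYKi-naive) added at 500 per well, and plates incubated 72 hr at 37 C. CellTiter-Glo was added and luminescence measured after 10 min.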

[2] = Viability qHTS for spleen associated tyrosine kinase inhibitor (SYKi) drug resistant MV4-11 cells (AID 1963824); also: nearly all actives have a fitted effect of over 35% in size
Summary of the method: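 CellTiter-Glo luminescence, read 10 min after reagent addition, reports viability after a 72 hr compound exposure. Cells are an MV4-11 line made resistant to SYK inhibition, seeded at 500 per well onto compound-containing plates.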

[3] = Quantitative highthroughput screen to assess conditional lethalithy of NOMO1 cells grown in RPMI1640 with untreated serum (RPMI+s) (AID 1963876); also: nearly all actives have a fitted effect of over 35% in size
Summary of the method: (§1)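 Each medium arm—HPLM with 10% dialyzed FBS, or RPMI1640 with 5 mM glucose and 10% untreated or dialyzed FBS—was screened against an 11-point, 3-fold compound titration for 48 h at 37 °C, with CellTiter-Glo luminescence as endpoint.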

[4] = Quantitative highthroughput screen to assess conditional lethalithy of NOMO1 cells grown in RPMI1640 with dialyzed fetal bovine serum (RPMI+ds) (AID 1963877); also: nearly all actives have a fitted effect of over 30% in size; as to Viability: series mostly up to about 46 µM
Summary of the method: as §1

[5] = Quantitative highthroughput screen to assess conditional lethalithy of NOMO1 cells grown in Human Plasma-Like Medium with dialyzed fetal bovine serum (HPLM+ds) (AID 1963878); also: nearly all actives have a fitted effect of over 35% in size
Summary of the method: as §1

[6] = Quantitative highthroughput screen to assess conditional lethalithy of P12 Ichikawa cells grown in Human Plasma-Like Medium with dialyzed fetal bovine serum (HPLM+ds) (AID 1963879); settings: Potency: viability; also: nearly all actives have a fitted effect of over 35% in size; as to Viability: series mostly up to about 46 µM
Summary of the method: as §1

[7] = Quantitative highthroughput screen to assess conditional lethalithy of P12 Ichikawa cells grown in RPMI1640 with dialyzed fetal bovine serum (RPMI+ds) (AID 1963880); settings: Potency: P12-Ichikawa viability; also: nearly all actives have a fitted effect of over 35% in size
Summary of the method: as §1

[8] = Quantitative highthroughput screen to assess conditional lethalithy of P12 Ichikawa cells grown in RPMI1640 with untreated serum (RPMI+s) (AID 1963881); settings: Potency: viability; also: nearly all actives have a fitted effect of over 35% in size; as to Viability: series mostly up to about 46 µM
Summary of the method: as §1

[9] = Quantitative highthroughput screen to assess conditional lethalithy of SEM cells grown in Human Plasma-Like Medium with dialyzed fetal bovine serum (HPLM+ds) (AID 1963882); also: nearly all actives have a fitted effect of over 35% in size; as to Viability: series mostly up to about 46 µM
Summary of the method: as §1

[10] = Quantitative highthroughput screen to assess conditional lethalithy of SEM cells grown in RPMI1640 with unreated serum (RPMI+s) (AID 1963883); also: nearly all actives have a fitted effect of over 35% in size
Summary of the method: as §1

[11] = Quantitative highthroughput screen to assess conditional lethalithy of SEM cells grown in RPMI1640 with dialyzed fetal bovine serum (RPMI+ds) (AID 1963884); also: nearly all actives have a fitted effect of over 35% in size; as to Viability: series mostly up to about 46 µM
Summary of the method: as §1

[12] = Cellular viability qHTS for adrenocortical cancer (ACC) cell line SW-13 (AID 1963989); settings: SW-13 ACC cells viability, CellTiter-Glo, 48 h; activity (max response): hits give low values; also: nearly all actives have a fitted effect of over 65% in size;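 as to activity (max response): cells grown in serum-free medium with ITS supplement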
Summary of the method: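 Compound titrations (up to 46 uM final, in DMSO) were applied to SW-13 cells for 48 h at 37C/5% CO2. Reading used CellTiter-Glo after 20 min at room temperature; fitted curves yielded IC50 and efficacy.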

[13] = Cellular viability qHTS for adrenocortical cancer (ACC) cell line NCI-H295R (AID 1963990); also: nearly all actives have a fitted effect of over 60% in size
Summary of the method: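 Readout: CellTiter-Glo luminescence, 20 min RT. Exposure: 48 h, 37C/5% CO2. Cells: NCI-H295R, ITS-DMEM serum-free. Range: up to 46 uM. Analysis: 4PL fit, IC50 plus efficacy.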
Potency is read from the fitted curve at half-maximal effect.

Row | Structure (SMILES) | Potency [1] | Potency [2] | Potency [3] | Potency [4] | Potency [5] | Potency [6] | Potency [7] | Potency [8] | Potency [9] | Potency [10] | Potency [11] | activity (max response) [12] | Potency [13] | Potency [12]
1 | COc1ccc2[nH]cc(CCNC(C)=O)c2c1 | inactive | inactive | inactive | inactive | inactive | inactive | inactive | inactive | inactive | inactive | inactive | -5.05% and -7.41% |  | 
2 | Oc1ccc2ccccc2c1SSc1c(O)ccc2ccccc12 | 5.9 µM (active) and 11.6 µM (active) | 5.25 µM (active) and 9.2 µM (active) | inactive | inactive | inactive | inactive |  |  |  |  |  |  |  | 
3 | CC1Cc2ccccc2N1NC(=O)c1ccc(Cl)c(S(N)(=O)=O)c1 (stereo not given) | inactive | inactive | inactive | inactive | inactive | inactive | inactive | inactive | inactive | inactive | inactive | 9.73% and 7.78% | inactive | 
4 | COc1ccc(F)c(F)c1C(=O)c1cnc(NC2CCN(S(C)(=O)=O)CC2)nc1N | 651 nM (active) | 580 nM (active) and 742 nM (active) | 4.69 µM (active) | 6.62 µM (active) | 4.18 µM (active) | 20.9 µM (active) | 11.8 µM (active) | 11.8 µM (active) | 4.69 µM (active) | 4.18 µM (active) | 5.9 µM (active) |  |  | 3.55 µM (active)
5 | Cc1noc(-c2ccc(CSCCC(=O)O)cc2)c1NC(=O)OC(C)c1ccccc1Cl (stereo not given) | inactive | inactive | inactive | inactive | inactive | 18.7 µM (active) | inactive | inactive | inactive | inactive | inactive | -1.37% | inactive | 
6 | C=C(C)[C@@H]1CC[C@]2(C)CC[C@]3(C)[C@H](CC[C@@H]4[C@@]5(C)CC[C@H](O)C(C)(C)[C@H]5CC[C@]43C)[C@@H]12 | inactive | inactive | inactive | inactive | inactive | inactive | inactive | inactive | inactive | inactive | inactive | 4.74% | inactive | 
7 | Cc1cnc(C(=O)O)c[n+]1[O-] | inactive | inactive | inactive | inactive | inactive | inactive | inactive | inactive | inactive | inactive | inactive | -15.7% | inactive | 
8 | Cc1cnc(Nc2ccc(OCCN3CCCC3)cc2)nc1Nc1cccc(S(=O)(=O)NC(C)(C)C)c1 | 146 nM (active) and 186 nM (active) | 366 nM (active) and 417 nM (active) | inactive | inactive | inactive | inactive | inactive | inactive | 10.5 µM (active) | inactive |  |  | 10 µM (active) | 
9 | Cc1cc(Nc2ncnc3ccc(-c4ccc(CNCCS(C)(=O)=O)o4)cc23)ccc1Oc1ccn2ncnc2c1 | 11800 nM (active) | 11.6 µM (active) and 18.6 µM (active) | 0.935 µM (active) | 1.18 µM (active) | 0.209 µM (active) | 0.209 µM (active) | 0.743 µM (active) | 1.18 µM (active) | 0.59 µM (active) | 0.0935 µM (active) | 0.332 µM (active) |  | inactive | 
10 | CN(C)S(=O)(=O)c1ccc2c(c1)C(=Cc1cc3c([nH]1)CCCC3)C(=O)N2 | 833 nM (active) | 1.66 µM (active) | inactive | inactive | inactive | inactive | inactive | inactive | inactive | inactive |  | -10.1% | inactive | 
11 | N#Cc1cc(NC(=O)Nc2nnc(-c3ccncc3)s2)ccc1-c1cn[nH]c1 | inactive | inactive | inactive | inactive | inactive | inactive | inactive | inactive | inactive | inactive | inactive | 13.8% | inactive | 
